This is an account of results in PubChem BioAssay.

The structures appear in SMILES notation. Calls of active or inactive are those of the source.

Assay [1] deals with Human papillomavirus type 1a protein E7 (residues 44-93). Nature of the assay: small molecules binding HPV E7 44-93 – biochemical, small-molecule microarray, residues 44-93, 635 nm fluorescence, primary screen (AID 1108).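 Further: E7 fragment applied at 1 µg/mL in TBST for 1 h at 4 C; score combines spot fluorescence with its signal to noise ratio.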 As to conditions: fluorescence 635 nm, higher = more signal.
Assay [2] is described as follows: hepatitis C replication reporter changes, two-sided – Huh7 cells, luciferase reporter, HCV replication inhibitor project, primary screen (AID 1109).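 Further: huh7 hepatoma cells harbouring a luciferase neomycin HCV replicon reporter; luciferase luminescence as measure of HCV replicon replication; test concentration not given here.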 As to conditions: Huh7 HCV replicon luciferase reporter, 48 h; higher = more signal. For orientation: Reporter assays use an easily measured gene product as a stand-in for the process of interest.
For assay [3], the target named is Left-right determination factor 2 (Homo sapiens) (UniProt O00292). Nature of the assay: small molecules binding LEFTY2 protein – biochemical, small-molecule microarray, 635 nm fluorescence scan, primary screen (AID 1110). The settings on record: higher = more signal.
The target in assay [4] is Calmodulin-1 (Homo sapiens) (UniProt P0DP23). Nature of the assay: small molecules binding calmodulin-1 with EGTA – biochemical, small-molecule microarray, Cy5-labelled CALM1, profiling panel (AID 1111).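 Further: labelled calmodulin applied in Tris saline Tween buffer holding calcium plus EGTA and DTT.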 As to conditions: Cy5-CALM1 binding fluorescence, higher = more signal.
Assay [5] shares this target. Nature of the assay: small molecules binding Ca-loaded calmodulin-1 – biochemical, small-molecule microarray, Cy5-labelled CALM1, plus calcium, artefact control for SMM control-protein annotation, profiling panel (AID 1112).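 Further: score merges spot fluorescence with signal to noise from triplicate slides.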 As to conditions: Cy5-CALM1 binding fluorescence, higher = more signal.
Assay [6] in a line: probe aWnt5a binding to arrayed compounds – biochemical, biotinylated probe, 635/667 nm fluorescence, primary screen (AID 1113).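 Further: score merges 667 nm fluorescence intensity with signal-to-noise per printed feature.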 As to conditions: small-molecule microarray, higher = more signal.
Assay [7] in a line: probe aShh binding to arrayed compounds – biochemical, biotinylated probe, 635/667 nm fluorescence, primary screen (AID 1114).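 Further: probe is biotin-labelled aShh protein from a stem cell growth factor screen; measures binding of labelled protein to compounds printed on the slide; score merges feature fluorescence at 667 nm with signal-to-noise.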 As to conditions: small-molecule microarray, higher = more signal.
Assay [8] is described as follows: probe aNog binding to arrayed compounds – biochemical, biotinylated probe, 635/667 nm fluorescence, primary screen (AID 1115).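 Further: probe is biotinylated aNog protein used at 0.15 µg/mL for 1 h at 4 C; z-score combines 667 nm fluorescence of each spot with its signal to noise.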 The settings on record: small-molecule microarray, higher = more signal.
Assay [9] concerns the target Torsin-1A-interacting protein 1 (Homo sapiens) (UniProt Q5JTV8). Nature of the assay: compound microarray binding of lysate hLAP1 – cell lysate, small-molecule microarray, COS7 lysate, 635/667 nm fluorescence, primary screen (AID 1116). The settings on record: 635 nm fluorescence, higher = more signal.
Assay [10] addresses Alpha-bungarotoxin (Bungarus multicinctus) (UniProt P60615). Nature of the assay: compounds binding labelled alpha-BTX control protein – biochemical, small-molecule microarray, Alexa647 label, 635/667 nm fluorescence, artefact control for SMM control protein annotation, profiling panel (AID 1117). As to conditions: alpha-BTX-A647 binding fluorescence, higher = more signal.
A further assay concerns the target Albumin (Bos taurus) (UniProt P02769). Nature of the assay: compounds binding labelled BSA control protein – biochemical, small-molecule microarray, Alexa647 label, 635/667 nm fluorescence, artefact control for SMM control protein annotation, profiling panel (AID 1118).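 Further: score merges 667 nm emission intensity and signal-to-noise per printed compound spot.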 As to conditions: BSA-A647 binding, fluorescence 635 nm, higher = more signal.
The nature of assay [11]: probe aXIP binding to arrayed compounds – biochemical, NeuroSMM set, 635/667 nm fluorescence, primary screen (AID 1119).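 Further: probe is the protein aXip251-270 applied at 1 µg/mL to compound-printed slides; binding of probe to printed compounds measured as 667 nm fluorescence plus signal to noise.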 As to conditions: small-molecule microarray, higher = more signal, called active from +8 up or from −8 down.
Assay [12] in a line: probe aNOTCH3 binding on compound microarray – biochemical, small-molecule microarray, 635/667 nm fluorescence, primary screen (AID 1120).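 Further: probe is a biotin-tagged antibody raised against NOTCH3 rather than NOTCH3 protein; score merges spot fluorescence near 667 nm with spot signal to noise.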 The settings on record: higher = more signal.
Assay [13] in a line: probe aNOTCH2 binding on compound microarray – biochemical, small-molecule microarray, 635/667 nm fluorescence, primary screen (AID 1121).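 Further: score merges feature fluorescence read at 667 nm with its signal to noise.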 As to conditions: higher = more signal.
Assay [14] concerns the target Carbonic anhydrase 2 (Homo sapiens) (UniProt P00918). Nature of the assay: compounds binding carbonic anhydrase 2 – biochemical, small-molecule microarray, Alexa647-labelled CAII, profiling panel (AID 1122). As to conditions: CAII-A647 binding fluorescence, higher = more signal.
A short description of assay [15]: COS7 lysate on small-molecule microarray, probe aHis, 635 nm (AID 1123).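 Further: z-score combines 667nm fluorescence intensity with signal-to-noise per printed compound spot.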 As to conditions: COS7 cell lysate, fluorescence, higher = more signal.
The nature of assay [16]: probe aLAP1 signal on lysate-treated microarray – cell lysate, small-molecule microarray, COS7 lysate, primary screen (AID 1124).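 Further: lysate comes from COS7 cells expressing LAP1 and is applied at 0.3 µg/mL; score merges spot fluorescence near 667 nm with signal-to-noise over triplicate slides.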 The settings on record: probe aLAP1, fluorescence, higher = more signal.
The subject of another assay is Sam68 (KHDRBS1). The experiment in a line: compounds binding KHDRBS1 protein – biochemical, small-molecule microarray, 635 nm fluorescence, primary screen (AID 1125).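 Further: score merges 667 nm channel intensity with signal to noise over triplicate slides.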 As to conditions: higher = more signal.
Assay [17] relates to Chordin-like protein 2 (CHRDL2). Nature of the assay: compounds binding chordin-like 2 – biochemical, small-molecule microarray, 635 nm fluorescence, primary screen (AID 1126).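 Further: printed compound slides probed with Chrdl2 protein at 4 µg/mL for 1 h at 4 C; score merges 667 nm emission intensity with signal to noise over three replicate slides.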 As to conditions: fluorescence 635 nm, higher = more signal.
Assay [18] has as its target Concanavalin-A (Canavalia ensiformis) (UniProt P02866). Nature of the assay: compounds binding concanavalin A lectin – biochemical, small-molecule microarray, Alexa647 label, 635 nm, artefact control for SMM control protein annotation, primary screen (AID 1127).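 Further: z combines 667 nm emission intensity with signal-to-noise across three replicate slides.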 As to conditions: ConA-A647 binding fluorescence, higher = more signal.

Sequence of Alpha-bungarotoxin (Bungarus multicinctus) (P60615 whole entry, looked up): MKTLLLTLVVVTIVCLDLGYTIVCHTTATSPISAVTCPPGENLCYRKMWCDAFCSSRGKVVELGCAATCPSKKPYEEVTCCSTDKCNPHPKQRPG
Sequence of Torsin-1A-interacting protein 1 (Homo sapiens) (Q5JTV8 whole entry, looked up): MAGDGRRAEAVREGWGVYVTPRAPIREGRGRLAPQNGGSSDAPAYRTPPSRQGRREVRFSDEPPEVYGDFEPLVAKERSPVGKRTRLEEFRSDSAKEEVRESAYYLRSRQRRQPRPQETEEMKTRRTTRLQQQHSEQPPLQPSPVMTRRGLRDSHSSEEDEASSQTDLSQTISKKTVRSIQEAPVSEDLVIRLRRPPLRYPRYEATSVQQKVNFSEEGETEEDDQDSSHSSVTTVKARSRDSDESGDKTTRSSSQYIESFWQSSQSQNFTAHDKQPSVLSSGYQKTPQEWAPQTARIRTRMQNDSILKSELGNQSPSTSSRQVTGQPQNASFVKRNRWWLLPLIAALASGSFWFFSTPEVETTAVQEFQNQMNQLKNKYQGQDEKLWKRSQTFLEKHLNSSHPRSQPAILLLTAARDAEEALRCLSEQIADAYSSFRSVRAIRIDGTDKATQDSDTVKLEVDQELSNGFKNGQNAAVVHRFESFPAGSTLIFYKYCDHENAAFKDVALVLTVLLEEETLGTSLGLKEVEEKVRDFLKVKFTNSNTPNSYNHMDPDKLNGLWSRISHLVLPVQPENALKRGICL
Sequence of Concanavalin-A (Canavalia ensiformis) (P02866 whole entry, looked up): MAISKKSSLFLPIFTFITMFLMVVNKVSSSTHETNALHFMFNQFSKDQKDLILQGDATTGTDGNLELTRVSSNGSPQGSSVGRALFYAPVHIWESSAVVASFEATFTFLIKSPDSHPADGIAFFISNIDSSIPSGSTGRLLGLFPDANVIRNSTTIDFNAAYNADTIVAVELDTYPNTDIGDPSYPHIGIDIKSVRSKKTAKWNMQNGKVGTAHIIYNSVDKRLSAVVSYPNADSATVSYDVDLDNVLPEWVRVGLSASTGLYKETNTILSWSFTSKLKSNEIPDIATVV
Sequence of Left-right determination factor 2 (Homo sapiens) (O00292 whole entry, looked up): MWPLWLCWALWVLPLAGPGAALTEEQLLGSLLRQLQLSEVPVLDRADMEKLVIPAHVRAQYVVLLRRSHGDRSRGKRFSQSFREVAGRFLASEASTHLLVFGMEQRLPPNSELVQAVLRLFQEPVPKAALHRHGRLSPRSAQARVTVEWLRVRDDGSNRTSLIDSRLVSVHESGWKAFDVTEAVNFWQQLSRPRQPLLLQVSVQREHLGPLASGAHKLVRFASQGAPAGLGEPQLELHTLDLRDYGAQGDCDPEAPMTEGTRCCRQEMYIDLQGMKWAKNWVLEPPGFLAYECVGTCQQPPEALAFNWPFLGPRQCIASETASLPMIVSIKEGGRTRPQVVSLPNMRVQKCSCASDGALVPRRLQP
Sequence of Albumin (Bos taurus) (P02769 whole entry, looked up): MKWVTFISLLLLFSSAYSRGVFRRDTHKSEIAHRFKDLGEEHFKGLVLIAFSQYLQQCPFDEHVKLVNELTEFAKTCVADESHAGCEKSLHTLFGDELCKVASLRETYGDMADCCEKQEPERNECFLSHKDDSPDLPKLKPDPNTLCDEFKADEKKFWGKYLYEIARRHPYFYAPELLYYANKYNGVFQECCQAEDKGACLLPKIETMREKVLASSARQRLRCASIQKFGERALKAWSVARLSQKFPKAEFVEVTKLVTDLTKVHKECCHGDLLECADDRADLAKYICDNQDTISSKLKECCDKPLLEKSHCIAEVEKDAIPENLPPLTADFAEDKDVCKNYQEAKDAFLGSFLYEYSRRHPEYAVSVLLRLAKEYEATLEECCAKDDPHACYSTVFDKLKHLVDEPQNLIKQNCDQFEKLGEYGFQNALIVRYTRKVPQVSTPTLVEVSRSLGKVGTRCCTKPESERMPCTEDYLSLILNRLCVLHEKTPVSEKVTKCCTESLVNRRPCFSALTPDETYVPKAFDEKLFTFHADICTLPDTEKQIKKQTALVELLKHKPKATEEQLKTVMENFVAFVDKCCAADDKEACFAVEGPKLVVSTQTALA

For `O=C(CS)NCCCCCNC(=O)[C@H]1C[C@H]2C(=O)NCC(=O)N2[C@H]1c1ccc(O)cc1`, the composite z-score in assay [1] was -1.12; in [3], -0.55; in assay [4], -0.0906; in [5], -0.0879; in assay [6] it was -0.256; in assay [7] it was -0.214. For the same compound, the composite z-score in assay [8] was -0.175; in assay [9], -0.736; in [10], -0.129; with Albumin (Bos taurus) it was -0.366; in assay [12], -0.372; in assay [13] it was -0.185. The composite z-score in assay [14] is 0.281; in [15] it was -0.29; in assay [16], -0.474; with Sam68 (KHDRBS1) it was -1.3; in assay [17] it was -0.559; in assay [18], -0.0836. The compound further registered a z-score in assay [2] of 0.464. For the same compound, the composite Z-score in assay [11] was 0.161 (inactive).
As for `Cc1ccc([C@H]2C(C(=O)O)=CCN2S(=O)(=O)c2ccc(C)cc2)cc1`, the composite z-score in assay [1] is 0.964; in assay [3], -0.441; in assay [4], 0.659; in assay [5], 0.261; in [6], -0.001; in assay [7], -0.0709. The composite z-score is -0.333 in [8]; 1.54 in assay [9]; 0.705 in assay [10]; 0.899 with Albumin (Bos taurus); -0.0299 in [12]; -0.109 in assay [13]. Besides, the composite z-score is 0.825 in [14]; 1.21 in assay [15]; 0.584 in [16]; 0.539 in the assay on Sam68 (KHDRBS1); -0.518 in assay [17]; 1.02 in assay [18]. The compound also displayed a z-score in [2] of -1.02. In addition, in assay [11], the composite Z-score was -0.168 (inactive).
Consider `COc1cc(CO)cc(I)c1O[C@H]1C=C(C(=O)NCCO)C[C@@H](NC[C@@H]2CCCO2)[C@@H]1O`, for which the composite z-score in assay [1] was 1.33; in assay [3], 0.187; in [4], -0.0113; in assay [5], -0.732; in [6] it was -0.096; in [7], -0.304. Also, the composite z-score in assay [8] was -0.267; in assay [9], 1.13; in assay [10] it was 0.693; with Albumin (Bos taurus), 0.0917; in [12] it was 0.105; in assay [13] it was -0.14. Also, the composite z-score was -0.0877 in assay [14]; -0.0856 in assay [15]; 0.696 in [16]; 1.16 in the assay on Sam68 (KHDRBS1); 0.0292 in assay [17]; 0.0446 in assay [18]. Also, the z-score in [2] was -0.695. Moreover, in assay [11], the composite Z-score is -0.791 (inactive).
As for `CCOC(=O)C[C@H]1[C@H](OC(=O)c2cc3ccccc3oc2=O)[C@@H](NC(=O)CC(C)C)c2cc(OCCCO)ccc2N1C(=O)c1ccccc1`, the composite z-score in assay [1] was 0.886; in [3] it was 0.371; in [4] it was -0.299; in assay [5], -0.543; in assay [6], 0.0317; in [7] it was -0.0011. The composite z-score in [8] is 0.819; in [9] it was 0.124; in [10], 1.06; with Albumin (Bos taurus), 0.793; in assay [12], -0.0044; in assay [13], -0.14. Also, the composite z-score in assay [14] amounted to 0.308; in assay [15] it was 0.614; in assay [16] it was 0.139; in the assay with Sam68 (KHDRBS1), 1.21; in assay [17] it was 0.202; in assay [18], 0.298. Further, the z-score in assay [2] was 0.186. Also, the composite Z-score in [11] was -0.081 (inactive).
Take `COCC(=C=CC[C@@H](O)c1ccc(OCCO)cc1)C[C@@H](O)c1ccccn1`: the composite z-score is 0.518 in [1]; 0.33 in assay [3]; -0.336 in assay [4]; -0.125 in [5]; 0.0173 in assay [6]; 0.227 in assay [7]. In addition, the composite z-score is -0.0184 in [8]; 0.407 in assay [9]; 0.338 in assay [10]; 0.762 in the assay with Albumin (Bos taurus); -0.0947 in [12]; -0.157 in assay [13]. In addition, the composite z-score in [14] was 0.532; in assay [15] it was 0.528; in assay [16], -0.517; with Sam68 (KHDRBS1), 0.472; in assay [17], 0.141; in assay [18], 0.403. The same compound returned a z-score in assay [2] of -1.24. In assay [11], the composite Z-score was -0.628 (inactive).
For `C=C(/C(=C/C[C@H](OC(=O)c1ccncc1)c1ccc(OCCO)cc1)c1cc(C(=O)OC)ccc1OC)C(C)C`, the composite z-score in [1] is 1.08; in assay [3], 0.17; in assay [4], 0.959; in assay [5], -0.218; in assay [6], -0.128; in assay [7], 0.111. The composite z-score in [8] was 0.108; in [9] it was 0.296; in [10], 1.72; with Albumin (Bos taurus), 0.605; in assay [12] it was -0.0362; in [13], -0.135. For the same compound, the composite z-score in assay [14] was 0.514; in assay [15], 1.15; in assay [16], 0.284; with Sam68 (KHDRBS1), 0.516; in [17], -0.0985; in assay [18] it was 0.985. In assay [2], this compound showed a z-score of -0.939. Also, the composite Z-score in [11] is -0.0856 (inactive).
